Assay results from PubChem BioAssay (NCATS).
Several values for one entry are separate records, joined by “and”; a condition that tells them apart may be missing. Identical values can stand only once. Records with an inconclusive call do not appear. Activity calls are given as the source filed them. Unless noted, calls follow the shape of the dose curve; as a rule, active = well fitted curve in the direction sought with a large enough effect; inconclusive = small, poorly fitted or top-dose-only effect, or another doubt; inactive = no such curve, though single readings can be large; an effect the other way counts as inactive or inconclusive.

Assays:
[1] = target: 3',5'-cyclic-AMP phosphodiesterase 4B (Homo sapiens) (UniProt Q07343); experiment: qHTS Assay for Inhibitors of PDE-IV (AID 607; active = well fitted activation curve with a large enough effect in the main read-out, with a control signal flat, not every such curve was filed as active; also: % of control where 0% means no effect)
3',5'-cyclic-AMP phosphodiesterase 4B (Homo sapiens), sequence (Q07343 whole entry, looked up): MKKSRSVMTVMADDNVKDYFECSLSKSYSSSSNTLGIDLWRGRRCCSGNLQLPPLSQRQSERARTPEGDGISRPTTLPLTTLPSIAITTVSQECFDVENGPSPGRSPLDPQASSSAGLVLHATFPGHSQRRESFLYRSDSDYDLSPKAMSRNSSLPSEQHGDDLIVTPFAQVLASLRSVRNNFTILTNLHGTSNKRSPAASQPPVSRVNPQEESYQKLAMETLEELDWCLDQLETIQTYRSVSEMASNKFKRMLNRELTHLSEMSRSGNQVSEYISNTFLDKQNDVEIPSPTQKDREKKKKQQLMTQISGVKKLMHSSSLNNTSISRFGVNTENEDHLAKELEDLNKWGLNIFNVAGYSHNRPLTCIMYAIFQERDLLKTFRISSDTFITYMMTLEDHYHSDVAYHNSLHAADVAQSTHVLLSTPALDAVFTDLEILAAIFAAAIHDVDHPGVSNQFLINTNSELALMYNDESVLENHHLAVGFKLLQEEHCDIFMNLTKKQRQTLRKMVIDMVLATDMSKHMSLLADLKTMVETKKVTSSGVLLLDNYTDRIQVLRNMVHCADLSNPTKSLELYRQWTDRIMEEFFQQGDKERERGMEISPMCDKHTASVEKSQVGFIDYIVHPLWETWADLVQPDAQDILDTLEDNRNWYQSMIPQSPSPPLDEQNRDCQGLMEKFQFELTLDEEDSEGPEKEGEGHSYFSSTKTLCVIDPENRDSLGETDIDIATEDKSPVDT
How it was run: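 ACTOne HEK293 cells carry a modified cAMP-gated CNG channel and express endogenous PDE4; plated 1000 cells/well, compounds up to 22.9 uM final. Membrane-potential dye fluorescence (ex 535/em 590) was read; parental cells received 10 uM forskolin + 100 uM RO 20-1724.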

[2] = Cell Viability - Mesenchymal (AID 546);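 also: cells exposed to compound for 40 hours before reading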
How it was run: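 Human kidney mesenchymal cells from normal renal glomeruli, 1000 cells/well, rested 5 hr at 37 °C, then treated 40 hr at 37 °C in complete medium. Cellular ATP read by CellTiter-Glo luminescence; AC50 from Hill-equation fits.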

[3] = Cellular Toxicity (caspase-3) HepG2 (AID 654);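 also: cells exposed to compound for 16 hours before reading; 0% = DMSO alone and 100% = caspase signal from 100 µM tamoxifen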
How it was run: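 Cells plated 5 hr at 37 °C, compound added, incubated 16 hr at 37 °C. Caspase-Glo 3/7 reagent followed, 20 min at room temperature, then luminescence read. Activation scored as signal increase; AC50 from Hill fit.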

[4] = Cellular Toxicity (caspase-3) Jurkat (AID 655); conditions: Jurkat caspase-3 activation, luminescence; caspase-3 activation: at 92.2 µM (top of the series), DMSO = 0%, tamoxifen = 100%;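 also: cells exposed to compound for 16 h at 37 °C before reading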
How it was run: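 Jurkat cells (5000/well) in complete medium exposed 16 h at 37 C; caspase-3/7 activity read by Caspase-Glo luminescence after 20 min at room temperature. Normalized to DMSO and 100 uM tamoxifen; AC50 from Hill fits.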

[5] = Cellular Toxicity (caspase-3) HUV-EC-C (AID 656)
How it was run: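 HUV-EC-C cells (1000/well) in complete medium, compound-treated 16 h at 37 °C; caspase-3/7 activity read by Caspase-Glo 3/7 luminescence. Normalized to DMSO (basal) and 100 uM tamoxifen (100%); AC50 from Hill-equation concentration-response fits.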

[6] = Cellular Toxicity (caspase-3) SHSY5Y (AID 657)
How it was run: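 SH-SY5Y human neuroblastoma cells, 1500/well, exposed to compound for 16 hours at 37 °C in complete medium. Caspase-3/7 activity read by Caspase-Glo luminescence after 1 hr at room temperature, normalized to DMSO and 10 uM staurosporine; AC50 from Hill fit.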

[7] = Cellular Toxicity (caspase-3) BJ (AID 658);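 also: 0% = DMSO basal and 100% = 10 µM staurosporine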
How it was run: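 BJ human foreskin fibroblasts, 1000 cells/well, treated 16 hours at 37 °C in complete medium; caspase 3/7 activity by Caspase-Glo luminescence after 1 hr at room temperature. Normalized to DMSO and 10 uM staurosporine; AC50 from Hill fits.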

[8] = Cellular Toxicity (caspase-3) MRC-5 (AID 659);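 also: 0% = DMSO basal and 100% = 10 µM staurosporine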
How it was run: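 MRC-5 human normal lung fibroblasts, 1500 cells/well, treated 16 h at 37 °C in complete medium. Caspase 3/7 measured by Caspase-Glo luminescence after 1 h at room temperature. Normalized to DMSO and 10 uM staurosporine; AC50 from Hill fit.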

[9] = Cellular Toxicity (caspase-3) SK-N-SH (AID 661);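 also: 0% = DMSO basal and 100% = 10 µM staurosporine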
How it was run: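 Human neuroblastoma SK-N-SH, 1500 cells/well, 5 hr pre-incubation, then compound 16 hr, 37 °C. Caspase-Glo 3/7 reagent, 1 hr RT, luminescence. Norm. to DMSO/10 uM staurosporine; Hill-fit AC50.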

[10] = Cellular Toxicity (caspase-3) Mesangial (AID 660);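 also: cells exposed to compound for 16 h before the caspase read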
How it was run: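 Mesangial cells, 1000/well, 5 h settle at 37 °C; compound 16 h, 37 °C; Caspase-Glo 3/7 reagent 20 min RT; luminescence. Norm.: DMSO = 0%, tamoxifen 100 uM = 100%. AC50, Hill fit.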

Nc1ccncc1
inactive: outcome [1]

Oc1cccc2cccnc12
inactive: outcome [2] | outcome [1] | Potency [3] | caspase-3 activation [4] 7.85% and 22.6% | outcome [5] | Potency [6] | outcome [7] | outcome [8] | outcome [9]

Oc1ccc(Cl)cc1Cc1ccccc1
inactive: outcome [2] | Potency [3] | caspase-3 activation [4] 18.5% | outcome [5] | Potency [6] | outcome [7] | outcome [8] | outcome [10] | outcome [9]

NCC(O)c1ccc(O)cc1 (centres undefined)
inactive: outcome [2] | Potency [3] | caspase-3 activation [4] -0.0147% | outcome [5] | Potency [6] | outcome [7] | outcome [8] | outcome [10] | outcome [9]

O=c1[nH]c2ccccc2n1CCCN1CCC(n2c(=O)[nH]c3cc(Cl)ccc32)CC1
inactive: outcome [1]

CCn1cc(C(=O)O)c(=O)c2ccc(C)nc21
inactive: outcome [1]

Clc1cccc(N2CCNCC2)c1
inactive: outcome [1]

COC1(CS(=O)c2ccccc2)CCN(CCc2c[nH]c3ccc(F)cc23)CC1 (centres undefined)
inactive: outcome [1]

O=P1(NCCCl)OCCCN1CCCl (centres undefined)
inactive: outcome [1]

O=c1[nH]c2ccccc2n1C1CCN(CCCC(c2ccc(F)cc2)c2ccc(F)cc2)CC1
inactive: outcome [1]

Cc1cccc(C)c1NC1=NCCCS1
inactive: outcome [1]

c1ccc2c(c1)Nc1ccccc1S2
inactive: outcome [2] | Potency [3] | caspase-3 activation [4] 0.561% | outcome [5] | Potency [6] | outcome [7] | outcome [8] | outcome [10] | outcome [9]

OCCOc1ccccc1
inactive: outcome [2] | Potency [3] | caspase-3 activation [4] -1.54% | outcome [5] | Potency [6] | outcome [7] | outcome [8] | outcome [10] | outcome [9]

C=C(C)[C@H]1Cc2c(ccc3c2O[C@@H]2COc4cc(OC)c(OC)cc4[C@@H]2C3=O)O1
inactive: outcome [1]
